# Data: PubChem BioAssay
# Activity calls are given as the source filed them. Unless noted, how the calls were made is not given here.
# Columns and labels:
# [1] = tested on: Wnt5a (protein binding on small-molecule microarray); assay: Wnt5a binders on small-molecule microarray, primary screen, biophysical, 635/667 nm fluorescence (AID 1142); details: 635 nm fluorescence, higher = more signal;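 further: fluorescence read at 667 nm with signal to noise per printed feature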
# [2] = cell viability in Huh7 cells, primary screen, cytotoxicity control for HCV replication inhibitor project, CellTiter-Glo luminescence, basal, 48 h (AID 1143); details: Huh7 HCV replicon, higher = more signal, called active from +8 up or from −8 down;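 further: Huh7 hepatoma cells carrying a hepatitis C replication reporter with no stimulus; test concentration not given here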
# [3] = P. aeruginosa biofilm formation inhibitors, primary screen, PAO1 strain, BacTiter-Glo luminescence, LB-PBS (AID 1144); details: 12 h, higher = more signal
# [4] = CREB reporter modulators without forskolin, primary screen, cell-based, PC12, CRE-LacZ reporter, unstimulated (AID 1145); details: no forskolin, luminescence, 4.5 h, higher = more signal, called active from +8 up or from −8 down
# [5] = CREB reporter modulators under forskolin, primary screen, cell-based, PC12, CRE-LacZ reporter, forskolin-stimulated (AID 1146); details: luminescence, 4.5 h, higher = more signal, called active from +8 up or from −8 down;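 further: PC12 cells with 6xCRE LacZ reporter stimulated by forskolin 10 µM; beta-galactosidase reporter signal reflecting CREB driven transcription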
# [6] = biological target: Streptavidin (Streptomyces avidinii) (UniProt P22629); assay: streptavidin binders on small-molecule microarray, primary screen, artefact control for SMM compound annotation, biophysical, 635/667 nm fluorescence (AID 1147); details: streptavidin binding, higher = more signal;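 further: signal reflects streptavidin binding to arrayed compounds as a control protein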
# Sequence of Streptavidin (Streptomyces avidinii) (P22629 whole entry, looked up): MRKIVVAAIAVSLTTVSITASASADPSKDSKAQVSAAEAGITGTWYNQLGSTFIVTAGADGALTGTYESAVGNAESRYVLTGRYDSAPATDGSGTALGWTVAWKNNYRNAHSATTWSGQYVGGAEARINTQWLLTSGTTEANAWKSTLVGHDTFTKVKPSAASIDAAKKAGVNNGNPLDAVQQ
# [7] = small-molecule binders of probe aInhba, primary screen, biochemical, small-molecule microarray, 635/667 nm fluorescence (AID 1148); details: higher = more signal;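 further: score merges 667nm spot fluorescence with signal-to-noise for antibody binding to printed compounds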
# [8] = biological target: Torsin-1A (Homo sapiens) (UniProt O14656); assay: torsin A binders from cell lysate, primary screen, small-molecule microarray, wild-type, 635/667 nm (AID 1149); details: COS7 hTOR1A-WT lysate, 635 nm fluorescence, higher = more signal
# Sequence of Torsin-1A (Homo sapiens) (O14656 whole entry, looked up): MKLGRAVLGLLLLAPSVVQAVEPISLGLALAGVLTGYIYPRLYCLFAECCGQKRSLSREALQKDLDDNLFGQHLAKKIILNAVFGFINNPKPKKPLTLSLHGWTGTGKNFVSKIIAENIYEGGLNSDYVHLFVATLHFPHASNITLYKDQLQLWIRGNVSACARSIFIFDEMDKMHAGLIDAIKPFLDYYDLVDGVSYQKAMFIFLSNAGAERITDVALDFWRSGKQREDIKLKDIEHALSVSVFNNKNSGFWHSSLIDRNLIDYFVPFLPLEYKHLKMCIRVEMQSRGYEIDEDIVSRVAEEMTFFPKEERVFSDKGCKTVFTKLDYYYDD
# [9] = biological target: Torsin-1A (Homo sapiens) (UniProt O14656); assay: small-molecule binders of mutant TOR1A in lysate, primary screen, cell lysate, small-molecule microarray, COS7 lysate, 635/667 nm fluorescence (AID 1150); details: COS7 hTOR1A mutant lysate, 635 nm fluorescence, higher = more signal;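 further: score pools 667 nm emission and signal to noise measuring lysate protein binding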
# [10] = tested on: Sonic hedgehog protein (Shh); assay: small-molecule binders of Shh protein, primary screen, biochemical, small-molecule microarray, 635/667 nm fluorescence (AID 1151); details: small-molecule microarray binding, 635 nm fluorescence; higher = more signal;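 further: Shh protein binding to compounds spotted on small-molecule microarray slides; score combines spot fluorescence intensity with signal-to-noise across triplicate slides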
# [11] = E. coli DRC41 culture turbidity changes, primary screen, E. coli filamentation inducer project, strain DRC41, OD650, 48 h (AID 1152);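 further: E. coli MC1000 strain DRC41 lacking acrAB efflux pump and sulA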; details: E. coli DRC41 (acrAB sulA), higher = more signal, called active from +8 up or from −8 down
# [12] = small-molecule binders of probe aLefty1, primary screen, biochemical, small-molecule microarray, 635/667 nm fluorescence (AID 1153); details: higher = more signal;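 further: score merges spot fluorescence with signal-to-noise ratio from the scanned slide images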
# [13] = PSAC antagonists in infected red cells, primary screen, cell-based, P. falciparum Indochina, OD700, 1 h (AID 1154); details: P. falciparum Indochina infected RBC osmotic lysis, higher = more signal, called active from +8 up or from −8 down
# [14] = PSAC antagonists in infected red cells, primary screen, cell-based, P. falciparum Indochina, OD700, 2 h (AID 1155);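 further: lysis reports solute entry through the parasite surface anion channel PSAC; channel blockers reduce lysis of infected cells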; details: P. falciparum Indochina infected erythrocytes, osmotic lysis OD700; higher = more signal, called active from +8 up or from −8 down
# [15] = osmotic lysis modulators in infected erythrocytes, primary screen, PSAC antagonist project, cell-based, P. falciparum Indochina, OD700, 3 h (AID 1156); details: higher = more signal, called active from +8 up or from −8 down
# [16] = PSAC antagonists in infected red cells, primary screen, cell-based, P. falciparum Indochina, OD700, 18 h (AID 1157); details: P. falciparum Indochina infected erythrocytes, osmotic lysis OD700, 18 h; higher = more signal, called active from +8 up or from −8 down
# [17] = modulators of S6 phosphorylation in cells, primary screen, cell-based, A549, cytoblot, luminescence, serum-stimulated (AID 1158); details: A549 phospho-S6 cytoblot, 5 h, higher = more signal;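 further: serum-stimulated A549 lung adenocarcinoma cells; signal is phosphorylated S6 detected by cytoblot immunostaining with HRP secondary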
# [18] = biological target: NADPH oxidase 2 (Homo sapiens) (UniProt P04839); assay: NOX2-dependent H2O2 signal modulators, primary screen, NOX inhibitor project, cell-based, HEK293-NOX2, PMA-stimulated, Amplex Red fluorescence (AID 1159); details: 45 min, higher = more signal, called active from +8 up or from −8 down; further: test concentration not given here
# Sequence of NADPH oxidase 2 (Homo sapiens) (P04839 whole entry, looked up): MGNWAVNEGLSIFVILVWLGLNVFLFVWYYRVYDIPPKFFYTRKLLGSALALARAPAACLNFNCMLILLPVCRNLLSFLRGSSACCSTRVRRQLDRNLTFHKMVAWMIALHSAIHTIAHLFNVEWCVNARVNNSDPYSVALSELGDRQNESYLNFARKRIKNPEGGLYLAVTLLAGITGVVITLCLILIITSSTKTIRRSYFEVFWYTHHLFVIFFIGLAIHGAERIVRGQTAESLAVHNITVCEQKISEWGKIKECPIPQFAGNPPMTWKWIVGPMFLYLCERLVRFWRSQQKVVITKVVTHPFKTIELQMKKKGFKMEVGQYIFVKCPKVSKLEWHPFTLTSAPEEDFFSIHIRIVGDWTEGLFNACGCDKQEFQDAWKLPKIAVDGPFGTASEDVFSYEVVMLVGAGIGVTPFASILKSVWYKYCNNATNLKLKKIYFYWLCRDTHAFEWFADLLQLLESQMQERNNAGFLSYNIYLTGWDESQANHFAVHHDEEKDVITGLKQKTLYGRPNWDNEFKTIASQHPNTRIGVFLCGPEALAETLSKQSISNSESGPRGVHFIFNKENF
# [19] = biological target: NADPH oxidase 4 (Homo sapiens) (UniProt Q9NPH5); assay: NOX4-dependent H2O2 signal modulators, primary screen, NOX inhibitor project, cell-based, HEK293-NOX4, tetracycline-induced, Amplex Red fluorescence (AID 1160); details: 45 min, higher = more signal, called active from +8 up or from −8 down
# Sequence of NADPH oxidase 4 (Homo sapiens) (Q9NPH5 whole entry, looked up): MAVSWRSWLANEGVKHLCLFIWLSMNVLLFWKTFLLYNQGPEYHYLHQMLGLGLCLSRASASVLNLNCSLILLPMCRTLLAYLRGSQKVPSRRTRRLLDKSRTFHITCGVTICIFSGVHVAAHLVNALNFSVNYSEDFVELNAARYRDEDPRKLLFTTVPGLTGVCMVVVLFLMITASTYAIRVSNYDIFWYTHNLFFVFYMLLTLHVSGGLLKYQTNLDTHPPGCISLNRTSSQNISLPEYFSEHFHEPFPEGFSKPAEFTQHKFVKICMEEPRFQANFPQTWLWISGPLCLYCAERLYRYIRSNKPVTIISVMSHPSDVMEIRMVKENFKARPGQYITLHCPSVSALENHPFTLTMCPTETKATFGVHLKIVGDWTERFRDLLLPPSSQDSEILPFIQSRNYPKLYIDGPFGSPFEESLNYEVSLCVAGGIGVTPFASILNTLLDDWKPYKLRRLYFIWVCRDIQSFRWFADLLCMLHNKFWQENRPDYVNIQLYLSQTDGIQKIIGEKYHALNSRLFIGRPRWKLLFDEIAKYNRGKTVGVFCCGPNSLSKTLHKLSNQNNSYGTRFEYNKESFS
# [20] = biological target: NADPH oxidase 5 (Homo sapiens) (UniProt Q96PH1); assay: NOX5-dependent H2O2 signal modulators, primary screen, NOX inhibitor project, cell-based, HEK293-NOX5, Amplex Red fluorescence (AID 1161); details: HEK293-NOX5, ionomycin, 45 min, higher = more signal
# Sequence of NADPH oxidase 5 (Homo sapiens) (Q96PH1 whole entry, looked up): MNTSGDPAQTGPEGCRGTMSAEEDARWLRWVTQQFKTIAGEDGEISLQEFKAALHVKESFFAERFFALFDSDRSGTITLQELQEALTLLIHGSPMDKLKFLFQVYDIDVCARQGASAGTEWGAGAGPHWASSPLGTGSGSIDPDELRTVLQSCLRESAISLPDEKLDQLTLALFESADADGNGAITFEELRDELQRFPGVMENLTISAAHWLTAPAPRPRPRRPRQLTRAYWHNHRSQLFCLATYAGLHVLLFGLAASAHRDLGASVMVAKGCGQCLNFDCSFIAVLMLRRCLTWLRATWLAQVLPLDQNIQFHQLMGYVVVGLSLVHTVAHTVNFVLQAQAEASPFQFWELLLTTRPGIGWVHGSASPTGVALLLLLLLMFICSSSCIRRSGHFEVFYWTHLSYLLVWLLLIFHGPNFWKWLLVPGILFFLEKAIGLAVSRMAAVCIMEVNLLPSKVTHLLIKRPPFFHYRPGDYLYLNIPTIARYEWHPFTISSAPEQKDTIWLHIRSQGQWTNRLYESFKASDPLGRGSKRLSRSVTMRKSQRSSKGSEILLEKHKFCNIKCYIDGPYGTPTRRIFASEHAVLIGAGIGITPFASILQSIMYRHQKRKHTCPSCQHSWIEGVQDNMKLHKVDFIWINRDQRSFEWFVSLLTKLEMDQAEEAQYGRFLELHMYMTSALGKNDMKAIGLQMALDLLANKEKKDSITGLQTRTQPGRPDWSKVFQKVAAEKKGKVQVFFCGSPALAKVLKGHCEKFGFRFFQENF
SMILES,composite z-score [1],z-score [2],z-score [3],z-score [4],z-score [5],composite z-score [6],composite z-score [7],composite z-score [8],composite z-score [9],composite z-score [10],z-score [11],composite z-score [12],z-score [13],z-score [14],z-score [15],z-score [16],z-score [17],z-score [18],z-score [19],z-score [20]
CO[C@H]1COC(=O)CC=C[C@H](C)[C@@H](OC)COC(=O)[C@@H](C)NC(=O)CC=C[C@@H]1C,0.0073,-1.42 (inactive),-1.15 (inactive),-0.0824 (inactive),0.123 (inactive),-0.343,-0.233,3.05,2.16,2.14,0.0321 (inactive),-0.152,-0.848 (inactive),-0.863 (inactive),-0.372 (inactive),-1.99 (inactive),1.03,-0.22 (inactive),0.403 (inactive),-0.0966
COc1ccc(COC(=O)NN=C2C[C@@H](O)[C@@H](O)[C@@H]3[C@@H]4C(=O)N(c5cccc(Oc6ccccc6)c5)C(=O)[C@@H]4CC[C@@H]23)cc1,-0.365,-0.201 (inactive),0.791 (inactive),2.15 (inactive),0.087 (inactive),0.519,-0.162,0.574,-0.101,-1.38,-0.367 (inactive),0.347,4.54 (inactive),1.2 (inactive),1.28 (inactive),0.181 (inactive),-0.313,1.32 (inactive),0.56 (inactive),1.02
CC(C)=CCCC(C)=CCON=C1C[C@@H](O)[C@@H](O)[C@@H]2[C@@H]3C(=O)N(Cc4ccccc4)C(=O)[C@@H]3CC[C@H]12,-0.0617,-3.4 (inactive),-0.302 (inactive),-0.293 (inactive),-0.96 (inactive),0.0609,-0.0736,0.23,0.0793,0.993,-0.169 (inactive),-0.0197,4.49 (inactive),-0.206 (inactive),0.957 (inactive),-0.748 (inactive),-0.352,1.51 (inactive),0.913 (inactive),-2.3
CC(CCN1CCc2nc(-c3ccccc3)c(-c3ccccc3)cc2C1)=NOC[C@@H](O)[C@H]1O[C@@H]2OC(C)(C)O[C@@H]2[C@H]1O,0.19,-0.875 (inactive),0.306 (inactive),2.25 (inactive),-0.311 (inactive),0.687,-0.0589,0.648,0.587,1.09,0.784 (inactive),-0.0099,1.47 (inactive),0.239 (inactive),0.318 (inactive),0.244 (inactive),-0.0979,-5.63 (inactive),-1.69 (inactive),-4.61
C[C@H]1CC[C@H]2C(=O)O[C@H](COc3ccc(C(C)(C)C)cc3)CN2[C@@H]1c1ccc(Br)cc1,-0.185,-1.47 (inactive),-0.239 (inactive),1.72 (inactive),-0.466 (inactive),0.0762,-0.0021,0.188,0.3,0.48,-0.421 (inactive),-0.412,0.683 (inactive),0.237 (inactive),-0.889 (inactive),0.465 (inactive),-0.338,0.215 (inactive),0.644 (inactive),0.974
Cc1cc2c(nc1C)CCCN2CC(O)CN1CCCc2nc(C)c(C)cc21,0.424,0.135 (inactive),0.051 (inactive),-0.704 (inactive),-0.875 (inactive),0.209,0.141,0.482,1.95,0.639,-0.171 (inactive),0.547,-0.274 (inactive),0.185 (inactive),0.249 (inactive),-0.0697 (inactive),-0.669,0.803 (inactive),0.628 (inactive),-0.575
COc1ccc(O[C@H]2C=C[C@@H](c3ccccc3)O[C@@H]2COC(=O)CCC(C)=NOC[C@@H](O)[C@H]2O[C@@H]3OC(C)(C)O[C@@H]3[C@H]2O)cc1,0.383,-0.119 (inactive),-0.108 (inactive),-1.14 (inactive),-0.866 (inactive),1.15,-0.0963,0.624,0.891,1.14,-1.89 (inactive),0.0004,4.09 (inactive),1.12 (inactive),1.11 (inactive),0.662 (inactive),0.332,-1.42 (inactive),0.0675 (inactive),-1.42
CO[C@H]1COC(=O)[C@H](C)NC(=O)CC=C[C@@H](C)[C@H](OC)COC(=O)[C@@H](OCc2ccccc2)C=C[C@@H]1C,-0.0911,0.382 (inactive),0.213 (inactive),0.971 (inactive),-0.262 (inactive),-0.697,-0.0791,0.57,-0.0163,0.683,0.31 (inactive),-0.0544,-0.352 (inactive),0.101 (inactive),0.912 (inactive),0.378 (inactive),-0.191,1.18 (inactive),0.332 (inactive),-0.017
